Laboratory results published in PubChem BioAssay (Tox21).
Several values for one entry are separate records, joined by “and”; a condition that tells them apart may be missing. Identical values can stand only once. Inconclusive results are not listed. Some compounds were tested as several samples or in several runs, with calls that do not always agree. Activity calls are given as the source filed them. Unless noted, calls come from the whole dose curve; as a rule, active = well fitted curve in the direction sought with a large enough effect in the repeat runs; inconclusive = weak or mixed curves; inactive = no such curve, though single readings can be large; an effect the other way counts as inactive or inconclusive.

Assays:
[1] = Human pregnane X receptor (PXR) small molecule agonists, qHTS cell viability counter screen (AID 1346977); note: nearly all actives have a fitted effect of over 50% in size; note: potency is the fitted concentration of half-maximal effect
Outline: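 HepG2 cells stably carrying the PXR-Luc reporter are cultured with 5% charcoal-stripped FBS and treated with compounds for 24hr. CellTiter-Fluor is added at 23hr and fluorescence is read after 1hr.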

[2] = Caspase-3/7 induction in HepG2 cells by small molecules, qHTS assay (AID 1346978); note: nearly all actives have a fitted effect of over 15% in size; note: potency is the fitted concentration of half-maximal effect
Outline: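 Caspase-3/7 induction was measured by Caspase-Glo 3/7 luminescence (30 min, room temperature) after a 17 hr compound exposure of wild-type HepG2 cells seeded at 2,000 per well and pre-incubated 5 hr.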

[3] = Caspase-3/7 induction in CHO-K1 cells by small molecules, qHTS cell viability counter screen (AID 1346979); note: nearly all actives have a fitted effect of over 35% in size; note: potency is the fitted concentration of half-maximal effect
Outline: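 Seeding: 1,500 CHO-K1 cells/well. Rest: 5hr, 37C. Treatment: compounds in DMSO, 16hr. Read: CellTiter-Fluor, 1hr, fluorescence.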

[4] = Caspase-3/7 induction in CHO-K1 cells by small molecules, qHTS assay (AID 1346980); note: nearly all actives have a fitted effect of over 15% in size
Outline: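 Luminescent Caspase-Glo 3/7 read (30min, room temperature) quantified apoptosis induction. Cells were wild-type CHO-K1, treated with compound for 17hr at 37 C and 5% CO2.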

[5] = Caspase-3/7 induction in HepG2 cells by small molecules, qHTS cell viability counter screen (AID 1346981); note: nearly all actives have a fitted effect of over 30% in size; note: potency is the fitted concentration of half-maximal effect
Outline: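 Counter screen for cytotoxicity: HepG2 exposed 16 hr to compounds, then CellTiter-Fluor viability signal (fluorescence, 1 hr reagent incubation).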

[6] = molecular target: Nuclear receptor subfamily 1 group I member 2 (Homo sapiens) (UniProt O75469); assay: Human pregnane X receptor (PXR) small molecule agonists, qHTS assay (AID 1346982); note: nearly all actives have a fitted effect of over 35% in size; note: potency is the fitted concentration of half-maximal effect
Outline: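 Luminescence (ONE-Glo, 30 min RT) after 24 hr compound exposure of PXR-Luc HepG2 cells; cells rested 5 hr post-plating in 5% charcoal-stripped FBS medium.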

[7] = molecular target: Acetylcholinesterase (Homo sapiens) (UniProt P22303); assay: Acetylcholinesterase (AChE) small molecule antagonists: colormetric cell-based qHTS assay (AID 1347395; calls by dose curve; note: nearly all actives have a fitted effect of over 30% in size; note: potency is the fitted concentration of half-maximal effect)
Outline: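 Quantitative HTS in attached SH-SY5Y cells: 30 min compound exposure, then 90 min with acetylthiocholine and DTNB at 37 C; colour from thiocholine reports AChE activity.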

[8] = molecular target: Acetylcholinesterase (Homo sapiens) (UniProt P22303); assay: Acetylcholinesterase (AChE) small molecule antagonists: enzyme-based qHTS assay (AID 1347397; calls by dose curve; note: nearly all actives have a fitted effect of over 55% in size; note: potency is the fitted concentration of half-maximal effect); settings: Potency: AChE enzyme activity inhibition; outcome: AChE enzyme activity inhibition
Outline: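 rhAChE 50 mU/mL (dispensed) + cpd or DMSO, 30 min RT; add DTNB/acetylthiocholine cocktail, 10 min RT; colorimetric thiocholine readout. qHTS, 1536-well format.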

[9] = molecular target: Acetylcholinesterase (Homo sapiens) (UniProt P22303); assay: Acetylcholinesterase (AChE) small molecule antagonists: fluorescence cell-based qHTS assay (AID 1347398; calls by dose curve; note: nearly all actives have a fitted effect of over 50% in size; note: potency is the fitted concentration of half-maximal effect); settings: Potency: AChE activity; outcome: AChE activity
Outline: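 Read-out is Thiolite Green fluorescence at Ex/Em = 490/520 nm, formed by reaction with thiocholine released when cellular AChE in SH-SY5Y cells hydrolyzes acetylthiocholine. Compounds were preincubated 30 min at 37 C before substrate.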

[10] = molecular target: Acetylcholinesterase (Homo sapiens) (UniProt P22303); assay: Acetylcholinesterase (AChE) small molecule antagonists: enzyme-based qHTS assay with human liver microsomes (AID 1347399; calls by dose curve; note: nearly all actives have a fitted effect of over 60% in size; note: potency is the fitted concentration of half-maximal effect); settings: Potency: qHTS inhibition; outcome: qHTS inhibition
Outline: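 Recombinant human AChE (50 mU/mL in the enzyme mix) and human liver microsomes (0.25 mg/mL final) were preincubated with compound and NADPH (0.25 mg/mL final) for 30 min at 37 C. Acetylthiocholine/DTNB was then added; thiocholine was read colorimetrically after 10 min at room temperature.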

[11] = molecular target: Cytochrome P450 2C19 (Homo sapiens) (UniProt P33261); assay: Cytochrome P450 Family 2 Subfamily C Member 19 (CYP2C19) small molecule antagonists: luciferase reporter qHTS assay (AID 1671197); note: nearly all actives have a fitted effect of over 65% in size; note: potency is the fitted concentration of half-maximal effect
Outline: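 Relative luminescence units recorded 20 min after the detection reagent stopped a 1 h, 37C CYP2C19 reaction on proluciferin substrate, which was started by NADPH regeneration following 10 min room-temperature compound preincubation; ketoconazole positive control.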

[12] = molecular target: Cytochrome P450 2C9 (Homo sapiens) (UniProt P11712); assay: Cytochrome P450 Family 2 Subfamily C Member 9 (CYP2C9) small molecule antagonists: luciferase reporter qHTS assay (AID 1671198); note: nearly all actives have a fitted effect of over 50% in size; note: potency is the fitted concentration of half-maximal effect
Outline: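 Enzyme-substrate mix preincubated with compound 10 min at room temperature; reaction started with NADPH regeneration solution, 1 h 37C. Luminescent luciferin product read after 20 min detection reagent.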

[13] = molecular target: Cytochrome P450 1A2 (Homo sapiens) (UniProt P05177); assay: Cytochrome P450 Family 1 Subfamily A Member 2 (CYP1A2) small molecule antagonists: luciferase reporter qHTS assay (AID 1671199); note: nearly all actives have a fitted effect of over 50% in size; note: potency is the fitted concentration of half-maximal effect
Outline: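 Signal from luciferin formed by CYP1A2 from a proluciferin substrate is read as luminescence, expressed in relative luminescence units. Compounds sit with enzyme 10 min, NADPH-driven reaction runs 1 h, all at room temperature.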

[14] = molecular target: Voltage-gated inwardly rectifying potassium channel KCNH2 (Homo sapiens) (UniProt Q12809); assay: Human Ether-a-go-go-Related Gene (hERG) channel small molecule antagonists: fluorescence cell-based qHTS assay (AID 1671200); note: nearly all actives have a fitted effect of over 50% in size; note: potency is the fitted concentration of half-maximal effect
Outline: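 First, 1000 cells per well are seeded and cultured overnight at 37 C. Next, FluxOR II dye is loaded for 1 h at room temperature, protected from light. After 10 more minutes, stimulus is added and fluorescence is read.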

[15] = molecular target: Cytochrome P450 3A4 (Homo sapiens) (UniProt P08684); assay: Cytochrome P450 Family 3 Subfamily A Member 4 (CYP3A4) small molecule antagonists: luciferase reporter qHTS assay (AID 1671201); note: nearly all actives have a fitted effect of over 50% in size; note: potency is the fitted concentration of half-maximal effect
Outline: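 Enzyme and proluciferin substrate are mixed with test chemicals for 10 min, then NADPH regeneration system drives turnover for 1 h at room temperature. A detection reagent halts the reaction; luminescence after 20 min gives relative activity.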

[16] = molecular target: Nuclear receptor subfamily 1 group I member 2 (Rattus norvegicus) (UniProt Q9R1A7); assay: Rat pregnane X receptor (rPXR) activation by small molecules, qHTS assay (AID 1346983); settings: rPXR luciferase reporter cells, One-Glo luminescence, 24 h; stronger effect = higher value; note: nearly all actives have a fitted effect of over 20% in size
Outline: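 Luminescent readout (One-Glo luciferase, 30 min room temperature) followed 24 hr compound treatment at 37 C of rPXR cells plated 2,000 per well and preincubated 5hr; qHTS format with compounds delivered in DMSO.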

[17] = molecular target: Nuclear receptor subfamily 1 group I member 2 (Homo sapiens) (UniProt O75469); assay: CYP3A4 induction through human pregnane X receptor (PXR) by small molecules, qHTS assay (AID 1346984); note: nearly all actives have a fitted effect of over 40% in size
Outline: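 DPX-2 reporter cells; 24h cpd, 37C; Luciferin-IPA 3uM final x3h; One-Glo 30 min RT; lumi read.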

[18] = molecular target: Nuclear receptor subfamily 1 group I member 2 (Homo sapiens) (UniProt O75469); assay: Human pregnane X receptor (PXR) activation by small molecules, qHTS assay (AID 1346985); note: nearly all actives have a fitted effect of over 40% in size
Outline: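 DPX-2 cells (HepG2 co-transfected with a PXR response element and a CYP3A4-promoter luciferase construct) were seeded at 2,000 per well, rested 5 hr at 37C, then exposed to DMSO-dissolved compounds for 24 hr. Activation was read as luciferase luminescence.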

[19] = molecular target: Cytochrome P450 2D6 (Homo sapiens) (UniProt P10635); assay: Cytochrome P450 Family 2 Subfamily D Member 6 (CYP2D6) small molecule antagonists: luciferase reporter qHTS assay (AID 1671196); note: nearly all actives have a fitted effect of over 50% in size; note: potency is the fitted concentration of half-maximal effect
Outline: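 Inhibition of CYP2D6 was gauged by loss of luminescence, since light produced tracks the luciferin generated from a proluciferin substrate. A 10 min room-temperature preincubation preceded 1 h NADPH-supported turnover.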
% is set by controls: 0 for no effect and ±100 for the full control effect.

Chain of Voltage-gated inwardly rectifying potassium channel KCNH2 (Homo sapiens) (Q12809 whole entry, looked up): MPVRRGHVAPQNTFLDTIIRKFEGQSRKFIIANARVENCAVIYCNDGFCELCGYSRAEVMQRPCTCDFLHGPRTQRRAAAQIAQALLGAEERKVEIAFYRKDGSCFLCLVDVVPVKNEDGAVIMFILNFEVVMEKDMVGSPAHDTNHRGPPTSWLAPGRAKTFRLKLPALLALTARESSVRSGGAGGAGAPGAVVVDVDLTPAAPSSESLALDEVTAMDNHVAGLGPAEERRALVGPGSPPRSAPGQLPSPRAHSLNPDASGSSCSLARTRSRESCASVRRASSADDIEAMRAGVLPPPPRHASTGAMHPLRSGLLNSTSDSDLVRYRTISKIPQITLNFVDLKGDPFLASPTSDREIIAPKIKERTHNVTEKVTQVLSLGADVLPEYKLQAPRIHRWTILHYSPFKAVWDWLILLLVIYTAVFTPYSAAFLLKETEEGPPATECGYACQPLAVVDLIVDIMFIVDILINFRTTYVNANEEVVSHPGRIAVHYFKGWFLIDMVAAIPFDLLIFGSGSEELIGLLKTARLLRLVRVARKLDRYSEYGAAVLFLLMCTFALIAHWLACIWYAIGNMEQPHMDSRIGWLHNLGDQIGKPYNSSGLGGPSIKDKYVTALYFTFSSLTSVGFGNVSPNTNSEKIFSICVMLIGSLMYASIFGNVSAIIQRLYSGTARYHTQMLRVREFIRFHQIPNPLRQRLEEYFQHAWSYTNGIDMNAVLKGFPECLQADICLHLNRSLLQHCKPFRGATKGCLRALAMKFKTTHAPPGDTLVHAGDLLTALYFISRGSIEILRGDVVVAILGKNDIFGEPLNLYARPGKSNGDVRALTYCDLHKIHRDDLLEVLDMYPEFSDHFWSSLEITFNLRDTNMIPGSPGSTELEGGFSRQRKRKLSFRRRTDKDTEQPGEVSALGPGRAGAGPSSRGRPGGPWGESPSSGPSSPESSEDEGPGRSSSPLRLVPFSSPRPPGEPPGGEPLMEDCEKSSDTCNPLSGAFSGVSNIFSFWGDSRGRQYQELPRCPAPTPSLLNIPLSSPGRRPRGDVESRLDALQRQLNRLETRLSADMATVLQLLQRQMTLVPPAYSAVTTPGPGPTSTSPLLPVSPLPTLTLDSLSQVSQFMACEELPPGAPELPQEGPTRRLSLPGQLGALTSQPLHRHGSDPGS
Chain of Cytochrome P450 2C19 (Homo sapiens) (P33261 whole entry, looked up): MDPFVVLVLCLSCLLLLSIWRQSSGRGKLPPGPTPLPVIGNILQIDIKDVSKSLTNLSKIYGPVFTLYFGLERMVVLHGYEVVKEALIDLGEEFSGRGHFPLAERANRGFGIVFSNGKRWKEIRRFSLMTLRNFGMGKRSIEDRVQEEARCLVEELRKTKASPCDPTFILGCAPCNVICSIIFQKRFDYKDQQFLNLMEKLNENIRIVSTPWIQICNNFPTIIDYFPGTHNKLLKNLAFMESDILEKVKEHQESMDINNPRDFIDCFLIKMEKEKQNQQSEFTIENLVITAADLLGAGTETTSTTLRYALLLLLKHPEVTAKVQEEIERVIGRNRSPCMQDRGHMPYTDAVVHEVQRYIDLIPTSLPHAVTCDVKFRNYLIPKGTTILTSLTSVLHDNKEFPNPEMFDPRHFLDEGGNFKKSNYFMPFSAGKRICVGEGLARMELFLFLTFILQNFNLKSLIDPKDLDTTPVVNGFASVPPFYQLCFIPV
Chain of Cytochrome P450 2D6 (Homo sapiens) (P10635 whole entry, looked up): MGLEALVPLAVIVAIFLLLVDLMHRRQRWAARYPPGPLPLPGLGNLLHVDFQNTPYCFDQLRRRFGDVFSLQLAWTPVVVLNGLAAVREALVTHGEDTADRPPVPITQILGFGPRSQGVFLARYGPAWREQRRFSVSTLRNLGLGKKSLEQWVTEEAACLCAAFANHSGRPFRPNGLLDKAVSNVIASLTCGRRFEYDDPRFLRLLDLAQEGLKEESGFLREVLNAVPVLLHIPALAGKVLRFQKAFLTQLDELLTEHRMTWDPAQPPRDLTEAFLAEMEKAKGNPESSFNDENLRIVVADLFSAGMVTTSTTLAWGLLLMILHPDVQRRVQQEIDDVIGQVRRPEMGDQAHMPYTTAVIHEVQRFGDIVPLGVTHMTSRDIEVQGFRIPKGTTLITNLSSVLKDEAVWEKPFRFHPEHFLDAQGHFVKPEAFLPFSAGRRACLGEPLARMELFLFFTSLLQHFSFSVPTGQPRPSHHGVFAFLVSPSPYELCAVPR
Chain of Nuclear receptor subfamily 1 group I member 2 (Homo sapiens) (O75469 whole entry, looked up): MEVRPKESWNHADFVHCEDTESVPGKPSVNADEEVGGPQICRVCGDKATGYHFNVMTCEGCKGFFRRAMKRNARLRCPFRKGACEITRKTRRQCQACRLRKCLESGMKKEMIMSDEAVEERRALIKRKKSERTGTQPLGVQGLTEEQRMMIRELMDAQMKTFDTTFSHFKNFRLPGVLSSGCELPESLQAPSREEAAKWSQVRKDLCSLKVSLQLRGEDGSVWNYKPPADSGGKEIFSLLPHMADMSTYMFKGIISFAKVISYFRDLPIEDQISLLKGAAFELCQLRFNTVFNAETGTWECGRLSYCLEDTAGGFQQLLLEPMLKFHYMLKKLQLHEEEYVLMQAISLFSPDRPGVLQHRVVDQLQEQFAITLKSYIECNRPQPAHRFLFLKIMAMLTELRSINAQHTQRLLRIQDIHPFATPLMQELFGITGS
Chain of Cytochrome P450 2C9 (Homo sapiens) (P11712 whole entry, looked up): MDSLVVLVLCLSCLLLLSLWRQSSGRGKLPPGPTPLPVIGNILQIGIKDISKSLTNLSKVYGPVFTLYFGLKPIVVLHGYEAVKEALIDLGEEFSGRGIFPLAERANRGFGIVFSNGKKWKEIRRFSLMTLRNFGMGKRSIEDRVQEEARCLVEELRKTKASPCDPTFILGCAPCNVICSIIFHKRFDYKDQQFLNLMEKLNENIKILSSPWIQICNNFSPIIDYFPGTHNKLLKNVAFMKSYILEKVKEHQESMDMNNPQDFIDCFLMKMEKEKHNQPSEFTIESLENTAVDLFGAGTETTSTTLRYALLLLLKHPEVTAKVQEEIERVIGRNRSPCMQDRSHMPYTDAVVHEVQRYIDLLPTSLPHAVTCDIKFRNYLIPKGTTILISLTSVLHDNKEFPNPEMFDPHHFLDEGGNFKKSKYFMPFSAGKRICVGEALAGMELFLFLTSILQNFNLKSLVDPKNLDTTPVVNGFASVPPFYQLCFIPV
Chain of Cytochrome P450 3A4 (Homo sapiens) (P08684 whole entry, looked up): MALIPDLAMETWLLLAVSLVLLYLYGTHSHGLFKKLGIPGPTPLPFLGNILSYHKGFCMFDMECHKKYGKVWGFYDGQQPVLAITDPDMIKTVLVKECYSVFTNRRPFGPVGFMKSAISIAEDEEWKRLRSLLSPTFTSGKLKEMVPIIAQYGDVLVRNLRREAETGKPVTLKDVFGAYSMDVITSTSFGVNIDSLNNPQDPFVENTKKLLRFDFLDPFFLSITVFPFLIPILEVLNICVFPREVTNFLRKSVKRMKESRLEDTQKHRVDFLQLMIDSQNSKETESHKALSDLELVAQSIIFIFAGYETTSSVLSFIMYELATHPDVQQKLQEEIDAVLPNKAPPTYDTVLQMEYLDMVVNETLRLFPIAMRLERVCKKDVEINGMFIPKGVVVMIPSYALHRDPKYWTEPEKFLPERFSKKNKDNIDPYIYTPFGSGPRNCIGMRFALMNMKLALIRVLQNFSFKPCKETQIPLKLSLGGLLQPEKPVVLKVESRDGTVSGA
Chain of Cytochrome P450 1A2 (Homo sapiens) (P05177 whole entry, looked up): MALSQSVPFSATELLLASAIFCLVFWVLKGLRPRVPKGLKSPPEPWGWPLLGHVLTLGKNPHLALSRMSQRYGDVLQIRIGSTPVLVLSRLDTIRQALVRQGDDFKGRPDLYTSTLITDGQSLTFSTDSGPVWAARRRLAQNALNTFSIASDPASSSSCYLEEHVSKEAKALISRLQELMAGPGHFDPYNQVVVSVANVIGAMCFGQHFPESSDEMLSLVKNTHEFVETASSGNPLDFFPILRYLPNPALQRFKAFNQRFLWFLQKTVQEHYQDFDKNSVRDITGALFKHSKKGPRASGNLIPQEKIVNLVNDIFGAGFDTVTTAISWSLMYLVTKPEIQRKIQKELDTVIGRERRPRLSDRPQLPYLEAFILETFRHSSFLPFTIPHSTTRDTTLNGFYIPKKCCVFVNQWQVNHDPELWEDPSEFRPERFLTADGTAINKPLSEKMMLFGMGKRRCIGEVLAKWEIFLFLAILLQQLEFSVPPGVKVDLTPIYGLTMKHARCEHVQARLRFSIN
Chain of Acetylcholinesterase (Homo sapiens) (P22303 whole entry, looked up): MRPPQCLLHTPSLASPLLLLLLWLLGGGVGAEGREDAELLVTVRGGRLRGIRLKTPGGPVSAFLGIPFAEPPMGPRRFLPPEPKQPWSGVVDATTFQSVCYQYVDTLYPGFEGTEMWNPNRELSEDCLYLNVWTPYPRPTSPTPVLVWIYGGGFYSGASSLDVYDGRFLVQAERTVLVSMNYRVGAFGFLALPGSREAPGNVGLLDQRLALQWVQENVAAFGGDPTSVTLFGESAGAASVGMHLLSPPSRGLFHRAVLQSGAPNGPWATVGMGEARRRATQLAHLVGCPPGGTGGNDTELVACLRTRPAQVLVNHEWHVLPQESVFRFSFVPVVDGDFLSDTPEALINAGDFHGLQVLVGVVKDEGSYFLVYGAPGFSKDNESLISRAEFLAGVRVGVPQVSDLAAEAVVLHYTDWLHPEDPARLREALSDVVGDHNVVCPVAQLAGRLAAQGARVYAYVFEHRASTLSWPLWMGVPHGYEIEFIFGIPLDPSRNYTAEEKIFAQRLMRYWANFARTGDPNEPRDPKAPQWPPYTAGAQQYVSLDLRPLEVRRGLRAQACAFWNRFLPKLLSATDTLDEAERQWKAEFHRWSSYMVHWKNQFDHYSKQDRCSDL

O=C(Cc1ccccc1)c1ccccc1
inactive: Potency [1] | Potency [2] | Potency [3] | Potency [4] | Potency [5] | Potency [7] | Potency [8] | Potency [9] | Potency [10] | Potency [12] | Potency [14] | Potency [15]
active: Potency [6] 61.1 µM | Potency [11] 11.2 µM | Potency [13] 12.6 µM

Cc1nnc(-c2ccccc2)c(=O)n1N
inactive: Potency [1] | Potency [2] | Potency [3] | Potency [4] | Potency [5] | Potency [6] | Potency [7] | Potency [9] | Potency [10] | Potency [11] | Potency [14] | Potency [15]
active: Potency [13] 35.6 µM

NP(N)(=O)NC(=O)c1ccc(F)cc1
inactive: Potency [1] | Potency [2] | Potency [3] | Potency [4] | Potency [5] | max activation [16] 0.566% | outcome [17] | Potency [18] | Potency [7] | Potency [8] | Potency [9] | Potency [10] | Potency [12] | Potency [14] | Potency [15]

C[C@]12CC[C@H]3[C@@H](CCC4=CC(=O)CC[C@@H]43)[C@@H]1CC[C@@H]2OC(=O)CCc1ccccc1
inactive: Potency [1] | Potency [2] | Potency [3] | Potency [4] | Potency [5] | Potency [6] | Potency [9] | Potency [10] | Potency [19] | Potency [11] | Potency [13] | Potency [15]
active: Potency [12] 30.9 µM

COP(=O)(OC)OC(Br)C(Cl)(Cl)Br (stereo not drawn)
inactive: Potency [1] | Potency [2] | Potency [4] | Potency [5] | Potency [9] | Potency [14]
active: Potency [3] 61.2 µM | Potency [6] 61.2 µM | Potency [19] 40 µM and 39.9 µM | Potency [11] 7.98 µM and 17.8 µM | Potency [12] 25.2 µM and 22.4 µM
79.8 µM (active) and inactive: Potency [15]

CCC[N+](CCC)(CCC)CCC
inactive: Potency [1] | Potency [2] | Potency [3] | Potency [4] | Potency [5] | Potency [6] | Potency [8] | Potency [9] | Potency [10] | Potency [12] | Potency [15]

CCCCCCCCCCCCCCCl
active: Potency [6] 61.4 µM
inactive: Potency [1] | Potency [2] | Potency [3] | Potency [4] | Potency [5] | Potency [7] | Potency [8] | Potency [10] | Potency [11] | Potency [12] | Potency [14] | Potency [15]

O=C(O)c1cc(I)cc(I)c1I
active: Potency [12] 13.6 µM
inactive: Potency [1] | Potency [2] | Potency [3] | Potency [4] | Potency [5] | Potency [6] | Potency [7] | Potency [8] | Potency [9] | Potency [10] | Potency [14] | Potency [15]

O=[N+]([O-])O[C@H]1CO[C@H]2[C@@H]1OC[C@H]2O[N+](=O)[O-]
inactive: Potency [1] | Potency [2] | Potency [3] | Potency [4] | Potency [5] | max activation [16] -0.141% | outcome [17] | Potency [18] | Potency [7] | Potency [8] | Potency [9] | Potency [10] | Potency [19] | Potency [11] | Potency [12] | Potency [13] | Potency [14] | Potency [15]

Cc1ccc(N)c(C)c1
inactive and 896 nM (active): Potency [19]
inactive: Potency [1] | Potency [2] | Potency [3] | Potency [4] | Potency [5] | Potency [6] | Potency [14]
active: Potency [11] 39.5 µM and 7.12 µM | Potency [12] 35.7 µM | Potency [13] 11.1 µM and 2.83 µM | Potency [15] 40 µM

Cc1nc(N(C)C)nc(OC(=O)N(C)C)c1C
active: Potency [7] 11.2 µM | Potency [8] 10 µM | Potency [9] 11.2 µM | Potency [10] 63.3 µM | Potency [11] 79.6 µM | Potency [13] 22.4 µM
inactive: Potency [1] | Potency [2] | Potency [3] | Potency [4] | Potency [5] | Potency [6] | Potency [14] | Potency [15]

CC(C)(C)c1ccc(CCOc2ncnc3ccccc23)cc1
inactive: Potency [1] | Potency [2] | Potency [3] | Potency [4] | Potency [5] | Potency [6] | Potency [7] | Potency [9] | Potency [10] | Potency [11] | Potency [12] | Potency [13] | Potency [14] | Potency [15]

CCCCCCCCn1sccc1=O
inactive: Potency [4] | Potency [7] | Potency [8] | Potency [9] | Potency [10]
active: Potency [1] 50.1 µM and 25.5 µM | Potency [2] 25.5 µM | Potency [3] 12.2 µM and 11.4 µM | Potency [5] 68.7 µM and 50.9 µM | Potency [6] 21.7 µM and 4.04 µM | Potency [11] 10.1 µM and 23.5 µM | Potency [12] 10.1 µM and 9.37 µM | Potency [13] 28.3 µM and 23.5 µM | Potency [14] 21.9 µM | Potency [15] 28.3 µM and 37.3 µM
